Here are results for 20 compounds from PubChem BioAssay (NCATS).

In test [1] the target is Rap guanine nucleotide exchange factor 3 (Homo sapiens) (UniProt O95398). Description: Confirmatory qHTS for antagonist of cAMP-regulated guanine nucleotide exchange factor 3 (EPAC1) (AID 1645880). Note: nearly all actives have a fitted effect of over 55% in size. Note: potency is the fitted concentration of half-maximal effect. An outline of the steps: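 Released BODIPY-GDP fluoresces less than Rap1-bound BODIPY-GDP; the signal is followed at 480/540 nm at 5-min intervals over 30 min, after 5 min at room temperature. Reactions contain 100 nM EPAC1, 250 nM RAP1B-BODIPY-GDP and 50 uM GDP; results are normalized to ATA and DMSO.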
Chain of Rap guanine nucleotide exchange factor 3 (Homo sapiens) (O95398 whole entry, looked up): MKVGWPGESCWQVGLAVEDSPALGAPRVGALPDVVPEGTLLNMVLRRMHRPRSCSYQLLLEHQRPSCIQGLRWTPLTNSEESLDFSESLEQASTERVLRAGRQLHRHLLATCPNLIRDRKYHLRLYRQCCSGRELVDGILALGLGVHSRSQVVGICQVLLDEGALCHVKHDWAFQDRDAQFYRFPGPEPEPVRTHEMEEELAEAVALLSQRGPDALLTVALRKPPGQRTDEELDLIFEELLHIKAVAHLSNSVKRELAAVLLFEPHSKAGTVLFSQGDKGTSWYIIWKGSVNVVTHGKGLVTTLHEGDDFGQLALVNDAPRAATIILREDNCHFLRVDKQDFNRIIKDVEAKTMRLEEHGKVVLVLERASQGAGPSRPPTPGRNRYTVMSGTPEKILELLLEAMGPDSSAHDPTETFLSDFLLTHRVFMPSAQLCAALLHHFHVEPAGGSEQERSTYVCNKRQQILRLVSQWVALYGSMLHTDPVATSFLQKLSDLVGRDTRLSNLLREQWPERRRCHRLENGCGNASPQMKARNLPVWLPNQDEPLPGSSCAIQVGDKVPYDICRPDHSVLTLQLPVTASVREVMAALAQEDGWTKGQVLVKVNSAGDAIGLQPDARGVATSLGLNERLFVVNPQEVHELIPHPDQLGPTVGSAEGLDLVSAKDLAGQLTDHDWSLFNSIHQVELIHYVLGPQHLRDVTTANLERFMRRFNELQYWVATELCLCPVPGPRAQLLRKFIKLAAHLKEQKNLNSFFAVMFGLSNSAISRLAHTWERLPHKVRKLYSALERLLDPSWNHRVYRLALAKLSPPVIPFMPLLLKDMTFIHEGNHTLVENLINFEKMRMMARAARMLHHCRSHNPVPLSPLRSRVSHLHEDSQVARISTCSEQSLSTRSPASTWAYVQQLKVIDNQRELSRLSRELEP

Test [2] has the same target. As to the kind of experiment: Confirmatory qHTS for agonist of cAMP-regulated guanine nucleotide exchange factor 3 (EPAC1) (AID 1645881).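 For activation: EPAC1 catalysed release of BODIPY-GDP from Rap1B seen as fluorescence loss; 100% = effect of cAMP agonist control.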 Note: nearly all actives have a fitted effect of over 75% in size. Note: potency is the fitted concentration of half-maximal effect. A general note: qHTS replaces the single test concentration by a dilution series.
The target of test [3] is Rap guanine nucleotide exchange factor 4 (Homo sapiens) (UniProt Q8WZA2). As to the kind of experiment: Confirmatory qHTS for agonist of cAMP-regulated guanine nucleotide exchange factor 4 (EPAC2) (AID 1645884). For activation: % is set by controls: 0 for no effect and ±100 for the full control effect.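 Note: nucleotide exchange releases bodipy-GDP from Rap1 and this lowers its fluorescence; nearly all actives have a fitted effect of over 65% in size.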 Note: potency is the fitted concentration of half-maximal effect.
Chain of Rap guanine nucleotide exchange factor 4 (Homo sapiens) (Q8WZA2 whole entry, looked up): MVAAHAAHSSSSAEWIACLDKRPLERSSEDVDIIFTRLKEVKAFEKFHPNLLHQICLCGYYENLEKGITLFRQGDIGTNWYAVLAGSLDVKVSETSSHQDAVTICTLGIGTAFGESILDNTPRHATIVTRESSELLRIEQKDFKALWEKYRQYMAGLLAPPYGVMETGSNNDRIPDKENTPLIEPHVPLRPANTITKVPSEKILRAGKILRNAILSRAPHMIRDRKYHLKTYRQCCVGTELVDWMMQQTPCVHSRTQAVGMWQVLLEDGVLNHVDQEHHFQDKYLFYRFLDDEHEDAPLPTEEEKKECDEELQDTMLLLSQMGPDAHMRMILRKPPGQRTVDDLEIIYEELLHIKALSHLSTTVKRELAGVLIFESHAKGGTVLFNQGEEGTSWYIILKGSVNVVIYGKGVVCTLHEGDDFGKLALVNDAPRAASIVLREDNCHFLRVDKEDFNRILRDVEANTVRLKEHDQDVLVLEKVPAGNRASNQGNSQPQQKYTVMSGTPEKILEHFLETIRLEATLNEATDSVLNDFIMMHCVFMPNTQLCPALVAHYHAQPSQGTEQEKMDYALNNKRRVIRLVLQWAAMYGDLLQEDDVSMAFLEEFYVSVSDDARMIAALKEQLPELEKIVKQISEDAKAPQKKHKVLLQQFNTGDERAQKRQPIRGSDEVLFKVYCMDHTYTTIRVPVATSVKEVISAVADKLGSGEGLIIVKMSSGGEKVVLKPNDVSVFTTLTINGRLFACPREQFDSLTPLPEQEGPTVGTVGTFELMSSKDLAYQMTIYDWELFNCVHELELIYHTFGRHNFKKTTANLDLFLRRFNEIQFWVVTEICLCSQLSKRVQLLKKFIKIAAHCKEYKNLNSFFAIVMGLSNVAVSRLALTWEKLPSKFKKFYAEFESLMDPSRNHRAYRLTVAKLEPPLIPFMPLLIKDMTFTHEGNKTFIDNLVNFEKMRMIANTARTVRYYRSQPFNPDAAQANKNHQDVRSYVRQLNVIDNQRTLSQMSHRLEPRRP
For test [4] the target is unchanged. As to the kind of experiment: Confirmatory qHTS for antagonist of cAMP-regulated guanine nucleotide exchange factor 4 (EPAC2) (AID 1645885). For activity change, negative = inhibition: % is set by controls: 0 for no effect and ±100 for the full control effect. Note: nearly all actives have a fitted effect of over 25% in size. Note: potency is the fitted concentration of half-maximal effect.
Test [5] deals with Rap guanine nucleotide exchange factor 3 (Homo sapiens) (UniProt O95398). As to the kind of experiment: Counterscreen qHTS for antagonist of cAMP-regulated guanine nucleotide exchange factor 3 (EPAC1) (AID 1645888). Note: % of control where 0% means no effect. An outline of the steps:
(§1)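 Rap1B-BODIPY-GDP 250 nM + GDP 50 uM; cpds 7-pt, final 9.74 nM–152 uM (activator mode) or from 7.32 nM upwards (inhibitor mode); RT; FI 480/540 nm at 5 and 30 min, then ± cAMP, reread.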

Test [6] has the same target. Description: Counterscreen qHTS for agonist of cAMP-regulated guanine nucleotide exchange factor 3 (EPAC1) (AID 1645889). For activation: % of control where 0% means no effect. Note: nearly all actives have a fitted effect of over 40% in size. Note: potency is the fitted concentration of half-maximal effect. An outline of the steps:
as §1
Background: A counterscreen serves to expose hits that act by an unwanted route or on another target.

Records with an inconclusive call do not appear. A number with no mark means an inactive call. Activity calls are given as the source filed them. Calls come from the whole dose curve; as a rule, active = well fitted curve in the direction sought with a large enough effect; inconclusive = small, poorly fitted or top-dose-only effect, or another doubt; inactive = no such curve, though single readings can be large; an effect the other way counts as inactive or inconclusive.

For `COc1cc(CCc2ccccc2)c(C(=O)O)c(O)c1CC=C(C)C`, the Potency in test [1] was 42.6 µM (active). In addition, the Potency result in test [2], in test [3], in test [4], in test [5] and in test [6] was “inactive” in each case.
Take `O=C(CCCc1ccccc1)NCc1cn2ccsc2n1`: the Potency result in test [1], in test [2], in test [3], in test [4], in test [5] and in test [6] was “inactive” each time.
`CC[n+]1c(/C=C/C=C/N(C(C)=O)c2ccccc2)sc2cc(OC)ccc21`: the Potency result in test [1], in test [4] and in test [5] was “inactive” in each case. In addition, the figures for the Potency in test [2], in test [3] and in test [6] were 100 µM (active), 112 µM (active) and 50.1 µM (active), respectively.
As to `CC1(C(=O)NS(=O)(=O)c2ccc(C#N)cc2)CCN1C(=O)C1(c2ccccc2)CCCC1` (stereo not given), the Potency in test [1] was 37.9 µM (active); in test [4], 33.8 µM (active). Also, the Potency result in test [2], in test [3], in test [5] and in test [6] was “inactive” each time.
Regarding `C=CCc1ccccc1Oc1cc(OC)nc(N)n1`, the Potency result in test [1], in test [2] and in test [4] was “inactive” each time. Also, the activation in test [3] was -1.65% [at 17.1 µM, percent relative to cAMP agonist control]; in test [6], -1.76% [at 30.8 µM]. For the same compound, the activity change, negative = inhibition in test [5] is -22.4% [at 30.8 µM].
For the compound `CC(=N\NC(=O)c1ccccc1)/C(=N/O)C(=O)Nc1ccccc1`, the Potency in test [1] was 3.16 µM (active). Moreover, the Potency result in test [2] and in test [4] was “inactive” each time. In addition, the activation in test [3] is 7.97% [at 17.1 µM, percent relative to cAMP agonist control]; in test [6], 27.9% [at 30.8 µM]. The activity change, negative = inhibition in test [5] is 9.03% [at 30.8 µM].
Consider `N#CC1=C(O)C(c2ccccc2)n2c1nc(=O)c1ccccc12` (stereo not given), for which the Potency entry in test [1], in test [2] and in test [4] was “inactive” each time. Also, the activation in test [3] is 0.476% [at 17.1 µM, percent relative to cAMP agonist control]; in test [6], 1.1% [at 30.8 µM]. In test [5], the activity change, negative = inhibition is 1.23% [at 30.8 µM].
Regarding `COC(=O)c1cc2sccc2n1Cc1ccc(F)cc1`, the Potency result in test [1], in test [2], in test [3], in test [4], in test [5] and in test [6] was “inactive” each time.
As to `C=CCCCN(Cc1ccccc1)S(=O)(=O)c1ccccc1Br`, the Potency result in test [1], in test [2] and in test [4] was “inactive” throughout. Further, the activation in test [3] is 1.87% [at 17.1 µM, percent relative to cAMP agonist control]; in test [6], 12.4% [at 30.8 µM]. For the same compound, the activity change, negative = inhibition in test [5] is -1.46% [at 30.8 µM].
For the compound `COc1ccccc1NC(=O)C(C)OC(=O)COc1cccc2c1OC(C)(C)C2` (stereo not given), the Potency result in test [1], in test [2] and in test [4] was “inactive” each time. The activation in test [3] was 2.07% [at 17.1 µM, percent relative to cAMP agonist control]; in test [6], 7.64% [at 30.8 µM]. For the same compound, in test [5], the activity change, negative = inhibition was -14.5% [at 30.8 µM].
For the compound `Cc1ccc(C(=O)Nc2sc(C)c(C)c2C(=O)c2ccccc2)cc1`, the Potency result in test [1], in test [2] and in test [4] was “inactive” in each case. Moreover, the activation was 4.34% [at 17.1 µM, percent relative to cAMP agonist control] in test [3] and -4.34% [at 30.8 µM] in test [6]. Moreover, in test [5], the activity change, negative = inhibition was -1.59% [at 30.8 µM].
Regarding `COc1ccc(CCNC(=O)CSc2nc(N)c(C#N)c(-c3cccs3)c2C#N)cc1OC`, the Potency entry in test [1], in test [2] and in test [4] was “inactive” in each case. Also, the activation was 3.67% [at 17.1 µM, percent relative to cAMP agonist control] in test [3] and 20.5% [at 30.8 µM] in test [6]. In test [5], the activity change, negative = inhibition was -17% [at 30.8 µM].
For the compound `O=C1CC(c2ccccc2C(F)(F)F)c2c(c3ccccc3[nH]c2=O)O1` (stereo not given), the Potency result in test [1], in test [2], in test [3], in test [4], in test [5] and in test [6] was “inactive” in each case.
On to `O=C(N/N=C/C=C\c1ccco1)c1ccccn1`, for which the Potency in test [1] is 6.01 µM (active). For the same compound, the Potency entry in test [2], in test [3], in test [4], in test [5] and in test [6] was “inactive” in each case.
For `Cc1[nH]c(C)c2c(=O)n(Cc3ccc(Cl)cc3)ncc12`, the Potency result in test [1], in test [2], in test [3], in test [5] and in test [6] was “inactive” in each case. In addition, the Potency in test [4] is 15.1 µM (active).
With `CCc1nc(C)cn1S(=O)(=O)c1cc(C)c(OC)cc1C`, the Potency result in test [1], in test [2], in test [3], in test [4], in test [5] and in test [6] was “inactive” throughout.
Take `O=C(c1ccc(Br)o1)N1CCN(c2ccc3nnc(-c4ccc(F)cc4)n3n2)CC1`: the Potency result in test [1], in test [2] and in test [4] was “inactive” in each case. In addition, the activation in test [3] is -1.27% [at 17.1 µM, percent relative to cAMP agonist control]; in test [6], 25.2% [at 30.8 µM]. Further, the activity change, negative = inhibition in test [5] was -4.8% [at 30.8 µM].
In the case of `O=C(Cn1c(=O)oc2cc(S(=O)(=O)N3CCCCC3)ccc21)N1CCc2ccccc2C1`, the Potency entry in test [1], in test [2], in test [3], in test [4], in test [5] and in test [6] was “inactive” in each case.
Consider `O=S(=O)(NCc1ccccc1)c1ccc(S(=O)(=O)N(Cc2cccs2)CC2CCCO2)cc1` (stereo not given), for which the Potency result in test [1], in test [2], in test [3], in test [4], in test [5] and in test [6] was “inactive” each time.
On to `COc1cccc(C(NC(C)=O)c2nc(-c3csc4ccccc34)cs2)c1` (stereo not given), for which the Potency result in test [1], in test [2] and in test [4] was “inactive” throughout. Besides, the activation in test [3] was 1.45% [at 17.1 µM, percent relative to cAMP agonist control]; in test [6], 29.4% [at 30.8 µM]. Also, in test [5], the activity change, negative = inhibition was -22.7% [at 30.8 µM].
